This note sets out measurements from PubChem BioAssay (NCI).

This is part of a sample that, as a whole, favours compounds with a hit. Of some 83,000 tested, about 20% had one in any assay.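 A percent growth of 40 corresponds to 60% growth inhibition; 0 means no net growth; -100 means all cells died. Active threshold: below 10.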 The source made the active and inactive calls.

The subject of the assay is MDA-MB-468 breast. The assay can be described thus: NCI-60 one-dose screen, 48 h (100 = growth as untreated, 0 = no growth, -100 = all killed). The conditions noted are these: 10 µM unless noted.
Regarding `C=C1C(=O)O[C@@H]2[C@H]3[C@H](COC(C)=O)[C@@H](OC(C)=O)C[C@H]3C(=C)[C@@H](O)C[C@@H]12`, the growth was 77% (inactive).
For the compound `COc1ccc(CNc2c3ccccc3nc3ccccc23)c(OC)c1`, the growth is 4.83% (active).
For the compound `COc1cc2nc(-c3ccc(C(F)(F)F)cc3)cc(OCCCN3CCOCC3)c2cc1OC`, the growth was 49.4% (inactive).
In the case of `CCCCOc1ccc(/C=C2/SC(N3CCOCC3)=NC2=O)cc1OCC`, the growth was 97.8% (inactive).
Under `CCOC(=O)c1c2c(n3ccc(NC(=O)CCN(CC)CC)cc13)C(=O)c1ncccc1C2=O` stands 81.7% (inactive).
For `Cn1c(=O)c2[nH]c(C3CC=CCC3)nc2n(C)c1=O` (stereo not given), the growth is 107% (inactive).
For `CCCCCCCCCCCCCCCCCBr`, the growth is 99.8% (inactive).
Next, `Cc1ccc(Nc2ccc(O)c3c2C(=O)c2c(O)ccc(Nc4ccc(C)cc4)c2C3=O)cc1`: 95.8% (inactive).
Under `CCC(C)NCC(=O)O` (stereo not given) stands 100% (inactive); under `CN(C)CCn1cc(-c2ccc3c(Nc4ccc(CC(=O)Nc5cccc(F)c5)cc4)ncnc3c2)cn1`, -82.9% [30 µM] (active).
As for `O=C1/C(=C/c2ccccc2)Oc2ccc(O)c(I)c21`, the growth was 104% (inactive).
For the compound `CN1CCN(Cc2ccc(NC(=O)c3cnc(F)c(C#Cc4cnc(N)c5ncccc45)c3)cc2C(F)(F)F)CC1`, the growth is -5.56% (active).
For `N#CCNc1ccccc1N`, the growth was 108% (inactive).
Under `COc1cc(/C=C/c2cc(/C=C/c3ccc(O)c(OC)c3)n(C(=O)c3ccccc3Br)n2)ccc1O` stands 2.97% (active); under `C=C1C(=O)O[C@H]2[C@H]1CC/C(COC(=O)C(=O)c1c[nH]c3ccccc13)=C\CC[C@@]1(C)O[C@@H]21`, -59.8% (active); under `COc1cc(-c2nc3sccn3c2-c2ccnc(NCCCNS(=O)(=O)c3ccc(F)cc3)n2)ccc1F`, 61.3% (inactive).
Under `CCCN(CCC)C(=O)c1ccc(C)cc1` stands 96.3% (inactive); under `C[C@]12CC[C@@H]3c4ccc(O)c([N+](=O)[O-])c4CC[C@H]3[C@@H]1CCC2=O`, 71% (inactive).
Regarding `CCN1C(=O)N(CC)C2C1NN=c1s/c(=C\c3ccc(OC)cc3)c(=O)n12` (stereo not given), the growth was -0.192% (active).
As for `N/C(=N\OC(=O)CSc1nc2ccccc2s1)c1ccc(Cl)cc1`, the growth is 100% (inactive).
Under `O=C(NNc1nc2cc(F)c(F)cc2n2cccc12)c1cnccn1` stands 17.5% (inactive); under `COc1cccc(NC(=O)c2sc3nc4c(cc3c2N)C(O)CCC4)c1` (stereo not given), 48.6% (inactive); under `COc1ccc(Nc2c3ccccc3nc3ccccc23)cc1`, 14.1% (inactive).
Under `O=C(Nc1ccccc1Cl)Oc1ccc(-c2ccccc2)cc1` stands 115% (inactive).
Next, `N#C/C(=N\Nc1ccc(Cl)cc1)C(=O)Nc1cc(-c2ccccc2)nn1-c1ccccc1`: 7.6% (active); `O=C(Nc1cccc(Cl)c1)Oc1c(Br)c(Br)c(Br)c(Br)c1Br`: 94.1% (inactive).
For the compound `O=C(N/N=C\c1cc(Cl)ccc1O)N/N=C/c1cc(Cl)ccc1O`, the growth is 61.5% (inactive).
With `Clc1ccc2c(c1)C(c1c[nH]c3ccccc13)(c1c[nH]c3ccccc13)CCO2`, the growth is 86.5% (inactive).
Turning to `CNCCCn1c2c(c3ccc(F)cc3c1=O)C(=O)c1cc(OC)cnc1-2`, the growth was -47.6% (active).
Next, `O=[N+]([O-])c1ccc(Cl)c(-c2cc(CCCCO)on2)c1`: 98.3% (inactive); `Clc1ccc(-c2nc(Br)cn3ccnc23)cc1`: 78.9% (inactive); `Cc1ccc2c(c1)O/C(=C\c1ccc([N+](=O)[O-])o1)C2=O`: 23.3% (inactive).
As to `O=[N+]([O-])c1cc[n+]([O-])cc1`, the growth was 98.1% (inactive).
Next, `CC[C@]1(O)CC2CN(CCc3c([nH]c4ccccc34)[C@@](C(=O)OC)(c3cc4c(cc3OC)N(C=O)[C@H]3[C@@](O)(C(=O)OC)[C@H](OC(C)=O)[C@]5(CC)C=CCN6CC[C@]43[C@@H]65)C2)C1` (stereo not given in full): 10.4% (inactive).
Turning to `C=CCn1c(SCC(=O)Nc2cccc(C(=O)/C=C/c3cccc([N+](=O)[O-])c3)c2)nc2ccccc2c1=O`, the growth was 89.2% (inactive).
Next, `CCCCC(N)(C(=O)O)C1CCCC1` (stereo not given): 107% (inactive); `COc1ccc(OC)c(Cn2cc3c(c2)-c2oncc2CC3)c1`: 3.48% (active).
Next, `CN1c2ccccc2Sc2cc(C=C(C#N)C#N)ccc21`: -24.4% (active); `Cc1nn(-c2ccc([N+](=O)[O-])cc2)c2ncnc(N/N=C/c3ccccc3O)c12`: -16.6% (active).
Under `COc1cccc(-c2nc3sccn3c2-c2ccnc(NCCCNS(=O)(=O)c3ccc(Cl)cc3)c2)c1` stands 34.3% (inactive).
